Among the data in PubChem BioAssay are composite z-score and z-score values, retold here.

Each structure is given as a SMILES string. Active and inactive are the calls of the source. Unless noted, how the calls were made is not given here.

The subject of assay [1] is XIP peptide (Xip251-270) binding. Nature of the assay: small-molecule binders of XIP peptide, primary screen, biochemical, small-molecule microarray, fluorescence 635/667 nm, 0.1 µg/mL protein (AID 1182). The following applies: fluorescent protein binding, 635 nm, higher = more signal, called active from +8 up or from −8 down.
The subject of assay [2] is XIP peptide (Xip251-270). Nature of the assay: small-molecule binders of XIP peptide, primary screen, biochemical, small-molecule microarray, fluorescence 635/667 nm, 0.5 µg/mL protein (AID 1183). Particulars: small-molecule microarray binding, fluorescence 635 nm; higher = more signal.
A short description of assay [3]: Plasmodium falciparum growth inhibition, primary screen, strain 3D7, DAPI fluorescence, 100 nL (AID 1184).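 Further: parasites grown inside human red blood cells in medium with human serum.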 Particulars: P. falciparum 3D7 growth, 3 d, higher = more signal.
The target in assay [4] is Homeobox protein Hox-A13 (Mus musculus) (UniProt Q62424). As to the kind of experiment: inhibitors of HoxA13-DNA binding, primary screen, biochemical, fluorescence polarization, labeled oligonucleotide (AID 1185). Particulars: 15 min, higher = more signal, called active from +8 up or from −8 down. A general note: Fluorescence polarisation rises when a labelled molecule tumbles more slowly, as on binding a larger partner.

A short description of assay [5]: inhibitors of hydroxyurea-induced Chk1 phosphorylation, primary screen, imaging, HeLa, phospho-Chk1 antibody, percent positive cells (AID 1186). The following applies: hydroxyurea-induced phospho-Chk1 immunofluorescence imaging, higher = more signal.
Assay [6] can be described thus: inhibitors of hydroxyurea-induced Chk1 phosphorylation, primary screen, imaging, HeLa, phospho-Chk1 nuclear intensity (AID 1187). The following applies: hydroxyurea-induced phospho-Chk1 immunofluorescence imaging, higher = more signal.

Chain of Homeobox protein Hox-A13 (Mus musculus) (Q62424 whole entry, looked up): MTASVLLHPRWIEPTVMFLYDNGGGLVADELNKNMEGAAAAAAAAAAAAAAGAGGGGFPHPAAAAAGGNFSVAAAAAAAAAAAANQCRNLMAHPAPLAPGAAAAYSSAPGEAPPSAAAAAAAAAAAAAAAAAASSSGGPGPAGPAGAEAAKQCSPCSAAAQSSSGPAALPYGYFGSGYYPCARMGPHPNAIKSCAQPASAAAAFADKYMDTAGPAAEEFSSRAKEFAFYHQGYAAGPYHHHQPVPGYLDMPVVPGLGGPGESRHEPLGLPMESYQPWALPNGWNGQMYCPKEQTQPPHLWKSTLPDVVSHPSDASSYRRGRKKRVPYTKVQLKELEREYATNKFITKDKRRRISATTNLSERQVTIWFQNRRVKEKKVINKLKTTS

Take `O=C1OCCC=C[C@H]2OC34C=CCN(c5ccc6ccccc6c5)C(=O)[C@H]3N(CCCCCCO)C(=O)[C@@H]4C12` (stereo partly drawn): the composite z-score in assay [1] was -0.0517 (inactive); in assay [2], 0.79. Besides, the z-score in assay [3] is 0.0888; in assay [4], -5.18 (inactive); in assay [5] it was 0.183 (inactive); in assay [6], 0.399 (inactive).
Regarding `[N-]=[N+]=NCc1ccccc1[C@@H]1OC(c2ccc(OCCCO)cc2)=N[C@]1(Cc1ccccc1)C(=O)O`, the composite z-score in assay [1] is 0.078 (inactive); in assay [2], 0.859. The z-score in assay [3] was 0.615; in assay [4] it was -4.89 (inactive); in assay [5] it was 0.412 (inactive); in assay [6], 0.595 (inactive).
Turning to `C=CCN1C(=O)[C@]2(COC(c3ccc(OCCCO)cc3)=N2)Cc2ccccc21`, the composite z-score in assay [1] is 2.53 (inactive); in assay [2], 0.797. In addition, the z-score in assay [3] is -2.19; in assay [4] it was -4.31 (inactive); in assay [5], -0.455 (inactive); in assay [6], -0.398 (inactive).
In the case of `COc1ccc([Si](C)(C)[C@@H]2[C@@H](CC(=O)N3Cc4ccccc4C[C@H]3CO)O[C@]3(C(=O)N(Cc4cccc(N5C(=O)COc6ccccc65)c4)c4ccccc43)[C@H]2C)cc1`, the results for the composite z-score in assay [1] and in assay [2] were 1.16 (inactive) and 0.778, respectively. The z-score is -2.79 in assay [3], -0.616 (inactive) in assay [4], -0.635 (inactive) in assay [5] and -0.0275 (inactive) in assay [6].
In the case of `COc1ccc(C#Cc2ccc3c(c2)[C@]2(C(=O)N3)[C@H](c3ccc(OCCO)cc3)N3[C@H](c4ccccc4)[C@H](c4ccccc4)OC(=O)[C@H]3[C@@H]2C(=O)Nc2nc3ccccc3s2)cc1`, the figures for the composite z-score in assay [1] and in assay [2] were 0.353 (inactive) and 0.522, respectively. The z-score in assay [3] was -1.3; in assay [4], 3.34 (inactive); in assay [5] it was 0.141 (inactive); in assay [6], 0.315 (inactive).
With `C[N+](C)(C)CCCCNC(=O)[C@H]1C[C@H]2C(=O)N3CCC[C@H]3C(=O)N2[C@H]1c1ccc(O)cc1`, the figures for the composite z-score in assay [1] and in assay [2] were 1.36 (inactive) and 0.806, respectively. In addition, the z-score in assay [3] was -0.0706; in assay [4] it was -0.675 (inactive); in assay [5], 0.0919 (inactive); in assay [6], -0.206 (inactive).
In the case of `CC(=O)NCCCC[C@@H]1NC(=O)[C@@H]2C[C@H](C(=O)NCCCCCC[N+](C)(C)C)[C@H](c3cccc(OCCO)c3)N2C1=O`, the results for the composite z-score in assay [1] and in assay [2] were 1.52 (inactive) and 0.345, respectively. In addition, the z-score in assay [3] is 0.129; in assay [4] it was -4.94 (inactive); in assay [5] it was -0.502 (inactive); in assay [6], -0.0493 (inactive).
Take `O=C(NCC(F)(F)F)[C@@H]1c2ccccc2C(=O)N(Cc2ccccc2)[C@H]1c1ccc(CO)cc1`: the composite z-score in assay [1] is 0.377 (inactive); in assay [2], -0.396. In addition, the z-score in assay [3] was -0.778; in assay [4] it was -1.25 (inactive); in assay [5], -0.571 (inactive); in assay [6] it was -0.801 (inactive).
Turning to `C=C[C@H](C)[C@H](O)c1ccc(OCCO)cc1`, the composite z-score in assay [1] is -0.199 (inactive); in assay [2] it was -0.143. Besides, the z-score in assay [3] was -0.996; in assay [4] it was -0.499 (inactive); in assay [5], -0.82 (inactive); in assay [6], -0.216 (inactive).
For `O=C1O[C@H](c2ccccc2)[C@H](c2ccccc2)N2[C@H]1[C@@H](C(=O)NC[C@H](O)c1ccccc1)[C@]1(C(=O)Nc3ccc(C#CC4(O)CCCCCC4)cc31)[C@H]2c1ccccc1OCCO`, the figures for the composite z-score in assay [1] and in assay [2] were -0.34 (inactive) and 0.814, respectively. The z-score is -2.04 in assay [3], -2.77 (inactive) in assay [4], -0.0899 (inactive) in assay [5] and -0.0113 (inactive) in assay [6].
Regarding `CC(C)N1C(=O)c2ccccc2[C@](C)(C(=O)NCCCN(C)C)[C@@H]1c1ccc(CO)cc1`, the figures for the composite z-score in assay [1] and in assay [2] were 0.289 (inactive) and 0.431, respectively. The z-score in assay [3] is 0.191; in assay [4], -1.73 (inactive); in assay [5], 0.0165 (inactive); in assay [6], 0.149 (inactive).
Turning to `COC(=O)[C@@]1(Cc2ccc(OC)cc2)[C@H]2c3cc(C(=O)N4CCCC4)n(CCc4ccccn4)c3C[C@H]2CN1C(=O)c1ccccc1`, the composite z-score in assay [1] is 0.679 (inactive); in assay [2], 0.864. Further, the z-score in assay [3] is -1.77; in assay [4], -5.3 (inactive); in assay [5] it was -0.235 (inactive); in assay [6] it was -0.224 (inactive).
As for `NC(=O)NCC#Cc1ccc2c(c1)[C@]1(C(=O)N2)[C@H](C(=O)NC[C@H](O)c2ccccc2)[C@H]2C(=O)O[C@H](c3ccccc3)[C@H](c3ccccc3)N2[C@@H]1c1ccccc1OCCO`, the composite z-score in assay [1] was 0.635 (inactive); in assay [2] it was 0.799. The z-score was -1.32 in assay [3], -3.41 (inactive) in assay [4], -0.228 (inactive) in assay [5] and -0.374 (inactive) in assay [6].
Take `C=CC[C@]1(C(=O)NCCN2CCOCC2)N=C(c2ccc(OCCCO)cc2)O[C@H]1c1ccccc1N=[N+]=[N-]`: the figures for the composite z-score in assay [1] and in assay [2] were 3.25 (inactive) and 0.819, respectively. In addition, the z-score in assay [3] is -2.27; in assay [4] it was -3.35 (inactive); in assay [5], -0.56 (inactive); in assay [6], -0.265 (inactive).
For the compound `O=C1OCC=C[C@H]2OC34C=CCN(Cc5ccccc5)C(=O)[C@H]3N(CCCO)C(=O)[C@@H]4[C@@H]12` (stereo partly drawn), the composite z-score in assay [1] was 1.09 (inactive); in assay [2], 0.212. Moreover, the z-score in assay [3] was -1.89; in assay [4], -4.31 (inactive); in assay [5], -1.44 (inactive); in assay [6] it was -0.938 (inactive).
Take `COCCCNC(=O)[C@@]1(C)c2ccccc2C(=O)N(Cc2ccccc2)[C@H]1c1ccc(CO)cc1`: the composite z-score in assay [1] was 0.132 (inactive); in assay [2], 0.947. Further, the z-score in assay [3] was -1.35; in assay [4] it was -1.86 (inactive); in assay [5] it was -0.258 (inactive); in assay [6], -0.432 (inactive).
With `CC(C)(C)OC(=O)CC[C@@]1(C(=O)NCC(O)CO)N=C(c2ccc(OCCCO)cc2)O[C@@H]1c1ccccc1` (stereo partly drawn), the composite z-score in assay [1] was 0.826 (inactive); in assay [2] it was 0.942. Moreover, the z-score in assay [3] was 0.649; in assay [4] it was -4.48 (inactive); in assay [5], 0.184 (inactive); in assay [6], -0.14 (inactive).
With `C[C@H]1C2[C@H](Cc3ccccc3)NC(=O)[C@]23C(=O)N[C@H](Cc2ccccc2)C(=O)N[C@H](Cc2ccccc2)C(=O)NC/C=C/CCC/C=C/C3[C@@H]2O[C@]12C` (stereo partly drawn), the composite z-score is 0.353 (inactive) in assay [1] and 0.518 in assay [2]. In addition, the z-score in assay [3] is -1.71; in assay [4], -5.67 (inactive); in assay [5], 0.275 (inactive); in assay [6], 0.371 (inactive).
